Bioassay records as filed in PubChem.
Most compounds without a hit are left out; they make up all but 2.2% or so of the library.
APP 5UTR inh: inhibitors of APP translation via 5'UTR reporter, primary screen, APP 5'UTR luciferase, SH-SY5Y cells. SH-SY5Y APP 5'UTR-luciferase reporter, luminescence. inhibition, % at 2 µM. hit rate 0.82% among 190,000. AID 1285, 2008;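 active means inhibition above a set limit, derived from the sample mean plus 3 SD, cut at about 45% in these data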
aSyn 5UTR inh: MLPCN primary screen, SNCA 5' untranslated region | alpha-synuclein 5'UTR reporter, inhibitor activity | inhibition, % (tested at 7.5 µM) | hit rate 0.82% among 300,000 | AID 1813, 2009; in the data active means inhibition above about 60%;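 further: H4 neuroglioblastoma cells stably carrying SNCA 5'UTR luciferase fusion; 0% = DMSO wells and 100% = positive control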
KLF5 inhibitor: KLF5 expression inhibitors, primary screen, DLD-1 cells, luminescence | hit rate 0.23% among 290,000 | AID 1700, 2009 | inhibition, % at 5 µM | DLD-1 KLF5 promoter-luciferase reporter;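 active means inhibition above a per-plate limit of that plate's mean compound inhibition plus 3 SD, cut at about 60% in these data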;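 further: 0% = DMSO wells and 100% = LY294002 at 200 µM; higher means less KLF5 promoter-driven luciferase light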
Ba/F3 V617F tox: reduced viability of JAK2V617F-dependent Ba/F3 cells, primary screen, JAK2V617F inhibitor project, cell-based, Ba/F3 EpoR-JAK2V617F, luminescence | ATP luminescence | inhibition, % at 5.6 µM | hit rate 1.1% among 220,000 | AID 1446, 2008;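 active means inhibition above the campaign mean plus 3 SD over all tested compounds, cut at about 24% in these data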;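 further: cytokine-independent growth of Ba/F3 cells driven by EpoR plus mutant JAK2; 0% = DMSO-treated cells and 100% = JAK inhibitor I control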
IEC-6 cytotox: cytotoxicity in IEC-6 intestinal epithelial cells, primary screen, cytotoxicity control for KLF5 inhibitor project, cell-based, luminescence | IEC-6 cytotoxicity, luminescence viability | inhibition, % at 5 µM | hit rate 0.78% among 290,000 | AID 1825, 2009; in the data active means inhibition above about 22%;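 further: 0% = plate median of test compound wells and 100% = cytotoxic reference compound wells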
BaF3 parental: parental Ba/F3 cell viability inhibition, counter-screen for JAK2V617F inhibitor project, murine pro-B, CellTiter-Glo luminescence. inhibition, % at 5.6 µM. hit rate 1.1% among 220,000. CellTiter-Glo ATP luminescence;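 active means inhibition above a per-campaign cutoff, the mean inhibition of all tested compounds plus 3 SD, cut at about 27% in these data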;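 further: 0% = DMSO wells and 100% = JAK Inhibitor I control wells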
BaF3 tox 2: parental Ba/F3 cell viability inhibition, counter-screen for JAK2V617F inhibitor project, murine pro-B, CellTiter-Glo luminescence. shares compounds with Ba/F3 V617F tox. cells kept alive by added IL-3. inhibition, % at 5.6 µM. hit rate 31% among 580;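 active means cell growth inhibition above the hit limit set in the earlier mutant JAK2 cell screen, cut at about 27% in these data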;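 further: plate controls were DMSO-treated cells for no effect and JAK Inhibitor I control wells for full effect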
JAK2V617F conf: viability loss in Ba/F3 EpoR-JAK2V617F cells, confirmation, JAK2V617F inhibitor project, cell-based, luminescence, triplicate. shares compounds with Ba/F3 V617F tox. CellTiter-Glo luminescence. inhibition, % at 5.6 µM. hit rate 66% among 580. AID 1521, 2009;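 active means mean inhibition above the hit cutoff derived in the earlier primary screen, cut at about 25% in these data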;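 further: 0% = DMSO-treated cells and 100% = JAK inhibitor I control wells; higher means lower luminescence from reduced cell ATP and viability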
* = called active by the depositor.

What do the screens show for `N#CC1=C2SCC(O)(c3ccccc3)N2C(=O)CC1c1ccccc1F` (stereo not given)?
APP 5UTR inh: -3; aSyn 5UTR inh: -18; KLF5 inhibitor: 21; Ba/F3 V617F tox: 27*; IEC-6 cytotox: 15; BaF3 parental: 17; BaF3 tox 2: 20; JAK2V617F conf: 25*

What do the screens show for `Cc1cccc(C2c3[nH]c4ccccc4c3CCN2Cc2ccc(C)s2)n1` (stereo not given)?
APP 5UTR inh: -9; aSyn 5UTR inh: -35; KLF5 inhibitor: 24; Ba/F3 V617F tox: 27*; IEC-6 cytotox: -1; BaF3 parental: -1; BaF3 tox 2: -1; JAK2V617F conf: 9

How did COc1ccc(CCNC(=O)C(NS(=O)(=O)c2ccc3c(c2)CCN3C(C)=O)C(C)C)cc1OC (stereo not given) do in these assays?
APP 5UTR inh: 12; aSyn 5UTR inh: 22; KLF5 inhibitor: -27; Ba/F3 V617F tox: 65*; IEC-6 cytotox: -3; BaF3 parental: 11; BaF3 tox 2: -4; JAK2V617F conf: -2

How did Cc1cccc(OCC(=O)Nc2cc(C)ccc2O)c1 do in these assays?
APP 5UTR inh: 1; aSyn 5UTR inh: -37; KLF5 inhibitor: -40; Ba/F3 V617F tox: 37*; IEC-6 cytotox: 8; BaF3 parental: 6; BaF3 tox 2: 5; JAK2V617F conf: 67*

Results for O=C(O)COc1ccccc1/C=C1\SC(=S)N(c2cccnc2)C1=O ?
aSyn 5UTR inh: 8; KLF5 inhibitor: -16; Ba/F3 V617F tox: 82*; IEC-6 cytotox: 6; BaF3 parental: -1; BaF3 tox 2: -4; JAK2V617F conf: 12

How did Cc1cc[n+](CC[n+]2ccc(C)cc2)cc1 do in these assays?
aSyn 5UTR inh: -10

What do the screens show for `CC(C)c1c(C(=O)N/N=C/c2ccc3c(c2)OCO3)nnn1-c1nonc1N`?
aSyn 5UTR inh: -34; KLF5 inhibitor: -40; IEC-6 cytotox: -1

Results for O=C(NC1(C(F)(F)F)Oc2ccccc2O1)N1CCCC1 ?
APP 5UTR inh: 15; aSyn 5UTR inh: -44; KLF5 inhibitor: 2; Ba/F3 V617F tox: 40*; IEC-6 cytotox: 7; BaF3 parental: 23; BaF3 tox 2: 10; JAK2V617F conf: 36*

Results for O=C1CC2(CCN(C(=O)c3cccc(Br)c3)CC2)Oc2ccccc21 ?
aSyn 5UTR inh: 14

How did Nc1ccc(C#Cc2ccccc2)cc1 do in these assays?
APP 5UTR inh: -7; aSyn 5UTR inh: 18; KLF5 inhibitor: -86; Ba/F3 V617F tox: -3; IEC-6 cytotox: 3; BaF3 parental: 5

What do the screens show for `CCCOc1ccc(C(=O)C(CN2CCCC2)c2ccccc2)cc1` (stereo not given)?
APP 5UTR inh: 92*; aSyn 5UTR inh: -47; KLF5 inhibitor: -30; Ba/F3 V617F tox: 65*; IEC-6 cytotox: 6; BaF3 parental: 6; BaF3 tox 2: 52*; JAK2V617F conf: 99*

How did O=C(/C=C1\NC2(CCCC2)Cc2ccccc21)C(=O)N/N=C/c1ccc(O)c(O)c1 do in these assays?
APP 5UTR inh: 31; aSyn 5UTR inh: -29; KLF5 inhibitor: 4; Ba/F3 V617F tox: 45*; IEC-6 cytotox: 4; BaF3 parental: 3; BaF3 tox 2: 12; JAK2V617F conf: 95*

How did CCCC(C(=O)NC1CCCC1)N(Cc1ccccc1Cl)C(=O)c1snc(C(N)=O)c1N (stereo not given) do in these assays?
aSyn 5UTR inh: 11; KLF5 inhibitor: 3; IEC-6 cytotox: -6

Results for COCCN(C(=O)CNC(=O)c1ccco1)C(C(=O)NC1CCCC1)c1cccc(OC)c1 (stereo not given) ?
aSyn 5UTR inh: -17; KLF5 inhibitor: 0; IEC-6 cytotox: -2

How did CC[n+]1c(/C=C/c2ccc(OC)c(OC)c2)ccc2ccccc21 do in these assays?
aSyn 5UTR inh: -117; KLF5 inhibitor: -53; IEC-6 cytotox: 0
